# Screening results deposited in PubChem by several laboratories.
# GASC-1 inh: blocks human GASC-1 demethylase activity; Q9H3R0; GST-JMJD2C(1-420) H3K9me3 demethylation, DELFIA europium; inhibition, % at 2.35 µM; actives 0.069% (n = 330,000);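 active means more than half of a compound's replicate wells show inhibition beyond 50%, single wells judged on their own value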;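 further: signal counts dimethyl H3K9 product captured on neutravidin plate; 0% = median of DMSO wells and 100% = 0.3 times that DMSO median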
# HDAC3 inh: blocks human histone deacetylase 3; actives 0.15% (n = 320,000); recombinant HDAC3, fluorogenic peptide/trypsin coupled, fluorescence; O15379; inhibition, % at 8.3 µM; in the data active means inhibition above about 26%, passing the limit was not always enough
# Target sequence (O15379 whole entry, looked up): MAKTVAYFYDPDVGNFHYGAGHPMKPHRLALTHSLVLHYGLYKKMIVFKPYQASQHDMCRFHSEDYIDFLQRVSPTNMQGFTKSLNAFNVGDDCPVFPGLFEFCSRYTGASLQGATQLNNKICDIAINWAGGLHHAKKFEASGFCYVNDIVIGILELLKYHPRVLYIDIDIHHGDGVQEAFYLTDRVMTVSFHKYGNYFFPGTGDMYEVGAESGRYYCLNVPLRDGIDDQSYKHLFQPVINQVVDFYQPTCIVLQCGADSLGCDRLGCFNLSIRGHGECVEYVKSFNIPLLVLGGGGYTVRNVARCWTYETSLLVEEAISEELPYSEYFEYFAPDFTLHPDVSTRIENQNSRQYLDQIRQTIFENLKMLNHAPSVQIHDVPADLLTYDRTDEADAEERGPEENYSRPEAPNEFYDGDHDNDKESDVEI
# PvdQ inh: P. aeruginosa PvdQ acylase inhibition. inhibition, % at 10 µM. actives 0.063% (n = 340,000). purified PvdQ acylase, fluorescence plate reader. AID 488965; in the data active means inhibition above about 30%, passing the limit was not always enough;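 further: 0% = vehicle neutral wells and 100% = reference inhibitor wells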
# SUMO Mot1 rescue: inhibitors of SUMOylation pathway: yeast Mot1-301 growth rescue; growth rescue, % at 18.8 µM; S. cerevisiae Mot1-301 growth rescue, ATP luminescence, 38.5C; percent above DMSO median, 100 means doubled; AID 2716; actives 1% (n = 320,000);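 active means every valid replicate shows activation above 250% relative to neutral control wells; inactive means the rest, any valid replicate at or below 250%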;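 further: OY570 slx delta 5 strain wells were the positive control but not used for scaling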
# pCIP destab: p/CIP protein destabilization; decrease of EGFP signal, % at 10 µM; actives 0.01% (n = 290,000); Q05BA5; F442A p/CIP-EGFP cells, EGFP fluorescence, 16 h;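 active means EGFP signal decrease of at least 30% at 10 µM or well 3 SD below plate mean, unless failing retest; inactive means the rest, including hits failing retest or dose response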
# PHOSPHO1 inh: blocks human PHOSPHO1 phosphatase activity; Q8TCT1; recombinant PHOSPHO1, absorbance phosphatase assay; inhibition, % at 13.3 µM; actives 1.1% (n = 290,000); in the data active means inhibition above about 60%
# Target sequence (Q8TCT1 whole entry, looked up): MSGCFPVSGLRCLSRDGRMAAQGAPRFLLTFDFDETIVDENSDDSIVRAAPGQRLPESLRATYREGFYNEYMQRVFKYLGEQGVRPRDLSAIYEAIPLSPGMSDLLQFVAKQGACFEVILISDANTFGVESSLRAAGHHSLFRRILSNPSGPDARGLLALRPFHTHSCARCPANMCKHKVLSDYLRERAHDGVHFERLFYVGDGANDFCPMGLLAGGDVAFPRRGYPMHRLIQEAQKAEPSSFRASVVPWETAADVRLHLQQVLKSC
# * marks the source's active call; other numbers are inactive results; i = inactive; u = inconclusive; x = no result given. Rows were chosen to be rich in hits. Some 2.2% of all compounds tested hit in one or more screens of this group.
SMILES,GASC-1 inh,HDAC3 inh,PvdQ inh,SUMO Mot1 rescue,pCIP destab,PHOSPHO1 inh
O=C(NCCc1ccccc1)C(=O)NCC1CCNCC1,-2.9,-2.7,x,-15.6,5.8,-24.1
CC(C)(C)C1CCC(=NNC(=O)c2cc3c(s2)CCCC3)CC1 (centres undefined),-9.5,9.5,3.0,541.6*,-1.5,3.0
O=C(COC(=O)c1ccc(CO)cc1)Nc1ccc(OC(F)F)cc1,5.5,-1.4,6.4,-2.1,-14.9,0.2
Cc1ccccc1NC(=O)CCNS(=O)(=O)c1ccc2c(c1)CCC(=O)N2,1.6,-2.5,-14.0,0.2,6.6,61.6*
O=c1ccc(-c2ccc(S(=O)(=O)Nc3cccc(Br)c3)o2)n[nH]1,3.7,-4.6,-5.5,-13.2,-9.7,34.4
N#CCC(=O)Nc1ccc(C(=O)NNC(=S)NC2CCCCC2)cc1,5.6,0.8,x,3.6,x,x
COc1cc(OC)c(OC)cc1C#N,3.6,-3.4,-7.6,689.2*,5.5,11.4
Cc1cccc(NC(=S)NNC(=O)c2csc3c2CCC(C)C3)c1 (centres undefined),i,x,5.7,x,0.4,30.7
CC(=O)NC(=S)NNC(=O)COc1ccc(Br)cc1,x,x,-10.3,x,6.4,60.9*
CCn1c(=S)[nH]c2cc(Cl)ccc21,-3.0,2.2,-5.5,1.5,-0.8,-102.6
COc1ccc(CN(CC(=O)NCC2CCCO2)C(=O)CNS(=O)(=O)c2ccc(C)cc2)cc1 (centres undefined),-16.5,0.6,-3.4,18.3,-10.9,11.3
Cc1nnc(SCC(=O)c2cc(C)n(C3CC3)c2C)s1,-3.8,0.3,-8.7,-12.6,-16.4,104.8*
O=C(NCc1ccccn1)c1cn(Cc2ccccc2)nn1,64.1*,-9.5,-11.9,4.5,2.2,2.3
O=C(NCc1ccco1)c1ccc(N2CCOCC2)c([N+](=O)[O-])c1,9.9,1.6,-7.0,10.7,2.9,43.9
O=[N+]([O-])c1cccc(N=NN(CCO)c2cccc([N+](=O)[O-])c2)c1,-2.1,x,4.1,30.1,6.2,9.7
COc1ccccc1-n1cc(C(=O)NCC(=O)N2CCN(c3ccccc3)CC2)c2ccccc2c1=O,-26.2,-0.9,2.7,-5.3,-9.5,63.0*
Cc1ccc(SCC2(O)CCN(C(=O)c3ccc(Cl)cc3)CC2)cc1,9.4,-0.7,-19.4,-22.2,4.3,62.0*
O=C(O)c1c[nH]c(=S)n1-c1ccc(F)cc1,6.6,0.7,-8.6,-17.7,4.8,103.6*
CCOc1ccc(NC(=O)CSc2nnc(C34CC5CC(CC(C5)C3)C4)n2C)cc1,-23.7,-1.6,5.2,134.3,-7.8,20.1
COc1ccc(-c2ccc(CCC(=O)O)n2NC(N)=O)cc1,-6.4,-0.6,-4.5,-11.2,-4.4,18.8
Cc1ccc(C)c(S(=O)(=O)Nc2cc(SCC(=O)O)c(O)c3ccccc23)c1,47.6,9.8,7.3,17.9,-7.1,70.9*
C#CCNC(=O)C1=C[C@@H](c2coc3ccccc3c2=O)C[C@@H](OCc2ccc(CO)cc2)O1,0.6,35.5*,1.2,-10.3,3.9,26.2
COc1ccc2c(c1)c(C(C)=O)c(C)n2C,-7.2,x,-10.4,5.3,-6.2,32.1
Cc1ccccc1C(=O)NCCN1CCOCC1,4.7,-11.2,-11.3,-3.5,-14.4,-9.1
CC(=O)NCCCc1nc2ccccc2n1Cc1cc(C)ccc1C,0.0,-8.7,-2.2,-11.9,-5.2,64.3*
SMILES,GASC-1 inh,HDAC3 inh,PvdQ inh,SUMO Mot1 rescue,pCIP destab,PHOSPHO1 inh
CC1(C)Cc2c(C#N)c(N)sc(=S)c2CO1,26.3,7.3,-3.4,-8.6,-7.0,79.5*
CCC(C)NC(=O)c1ccccc1NC(=O)c1ccc(CSc2ccccc2)cc1 (centres undefined),7.2,2.8,1.4,-0.8,-3.4,-26.5
CCOc1ccc(S(=O)(=O)Nc2cc(SCC(=O)O)c(O)c3ccccc23)cc1,u,3.9,10.5,10.5,2.4,-88.6
CCN(CC)C(=O)CSC1=C(C#N)C(c2cccs2)C=C(C)N1 (centres undefined),-5.3,17.1,-1.6,6.5,2.8,94.5*
COc1cc(CNn2c(C)n[nH]c2=S)cc(Cl)c1OCc1ccccc1,-3.1,19.0,-6.6,278.7,-5.7,83.7*
O=C(O)c1cc2c(cc1NC(=O)C1CCCC1)OCCO2,x,x,-10.4,x,x,x
COCCNc1nc(=S)[nH]c2cc(OC)c(OC)cc12,-6.3,u,0.9,-0.1,-10.7,68.5*
CCCC(=O)N1c2ccccc2C(=C2SC(C(=O)OC)=C(C(=O)OC)S2)C(=S)C1(C)C,14.5,0.5,-7.6,-3.1,2.3,-20.8
Clc1ccc2scc(CN3CCCC3)c2c1,4.7,-2.6,81.3*,-4.5,x,x
Cc1ccc(N2C(=O)CC(Sc3ncn[nH]3)C2=O)cc1C (centres undefined),-5.3,12.2,-30.2,-9.1,-9.0,104.7*
O=C1c2ccccc2CC1Sc1nnc(-c2ccccn2)o1 (centres undefined),-19.7,x,-11.6,x,4.7,69.4*
COc1ccc(CCn2ccc(O)c(Cc3c(F)cccc3Cl)c2=O)cc1OC,1.2,2.4,1.4,-4.3,10.7,17.9
c1ccc(CCSc2ncnc3nc[nH]c23)cc1,22.0,-1.1,-0.3,6.5,1.0,20.7
O=S(=O)(c1ccc(SCc2ccc(Br)cc2)nc1)N1CCCCC1,x,x,6.6,x,x,x
CCOC(=O)NNc1ccccc1,-4.0,-2.2,-12.1,141.2,-11.2,-37.4
CCc1ccc(-n2c(Cn3nc(C(F)(F)F)cc3C)n[nH]c2=S)cc1,-4.8,9.4,-8.2,1.2,5.6,88.9*
COc1ccc(OCCC(=O)OCC(=O)NCCc2ccccc2)cc1,-34.2,3.7,-9.7,3.2,-3.7,27.5
CC1CCCN(CCCNC(=O)c2ccc(N3CCCC3=O)cc2)C1 (centres undefined),-3.3,-1.7,-9.3,-9.0,-11.6,35.5
O=C(Nc1cccnc1)C1CCCN(c2ncnc3c2nc2n3CCCCC2)C1 (centres undefined),-1.8,-12.7,-3.2,3.7,-7.1,54.7
[O-]/C(=C(\C(=S)Nc1cccc2ccccc12)[n+]1ccccc1)c1ccc(OC(F)F)cc1,x,x,2.1,x,14.8,31.7
CCC1CCC2(CC1)NNC(=S)NN2,4.4,10.2,-12.0,-3.9,-7.1,97.4*
CCCOc1ccc(C(=O)N2CCN(Cc3ccc4c(c3)OCO4)CC2)cc1,-27.4,5.3,-9.4,i,-0.1,x
